Most compounds without a hit are left out; they make up all but 3.4% or so of the library.
JMJD2E inh: inhibitors of human JMJD2E histone demethylase | JMJD2E catalytic domain, FDH-coupled NADH fluorescence (FDH is formaldehyde dehydrogenase) | Potency, µM (doses to about 57.1 µM), for inactives: at the top dose activity change, negative = inhibition, hits mostly inhibitors | actives 1.6% (n = 230,000); active = well fitted inhibition curve with a large enough effect, not every such curve was filed as active; inconclusive = small, poorly fitted or top-dose-only effect, or another doubt; inactive = no such curve, though single readings can be large or run the other way;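 also: 0% = wells with enzyme and -100% = buffer wells without enzyme; nearly all actives have a fitted effect of over 50% in size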
Target sequence (B2RXH2 1-337 limits assumed): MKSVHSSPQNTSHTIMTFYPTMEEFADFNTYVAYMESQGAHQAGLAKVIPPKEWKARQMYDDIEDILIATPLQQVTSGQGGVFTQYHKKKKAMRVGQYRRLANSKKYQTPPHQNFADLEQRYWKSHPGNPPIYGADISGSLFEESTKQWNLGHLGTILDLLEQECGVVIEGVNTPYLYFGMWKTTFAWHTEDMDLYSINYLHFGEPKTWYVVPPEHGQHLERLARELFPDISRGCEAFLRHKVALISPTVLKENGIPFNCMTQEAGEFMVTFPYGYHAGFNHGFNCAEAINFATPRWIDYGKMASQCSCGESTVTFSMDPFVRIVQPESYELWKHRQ
GoLoco inh red: RGS12 GoLoco-Gai1 interaction inhibition; Gai1:RGS12 GoLoco peptide FP, rhodamine, 10 min; P63096; actives 0.44% (n = 230,000); AID 880; Potency, µM (doses to about 61.6 µM), for inactives: top-dose activity, negative = inhibition, actives largely listed as inhibitors; active = well fitted inhibition curve with a large enough effect, not every such curve was filed as active; inactive = no such curve, though single readings can be large or run the other way; also: nearly all actives have a fitted effect of over 30% in size
Target sequence (P63096 whole entry, looked up): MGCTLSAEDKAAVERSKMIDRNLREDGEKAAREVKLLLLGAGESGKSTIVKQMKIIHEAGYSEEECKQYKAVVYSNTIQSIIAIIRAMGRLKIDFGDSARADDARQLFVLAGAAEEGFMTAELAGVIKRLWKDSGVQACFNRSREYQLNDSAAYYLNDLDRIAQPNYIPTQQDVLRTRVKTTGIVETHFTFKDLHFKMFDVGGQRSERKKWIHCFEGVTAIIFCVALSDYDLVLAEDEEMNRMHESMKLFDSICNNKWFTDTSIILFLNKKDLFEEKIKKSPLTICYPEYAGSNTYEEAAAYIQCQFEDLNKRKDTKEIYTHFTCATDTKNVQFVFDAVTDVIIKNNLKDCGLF
Tau fibril FP: tau fibrillization inhibition (FP); K18 P301L tau heparin fibrillization, Alexa594 FP, 6 h; actives 0.39% (n = 280,000); P10636; AID 1468; Potency, µM (top dose mostly 57.7 µM), inactives show at the highest dose activity, negative = inhibition, usual class: inhibitors; also: nearly all actives have a fitted effect of over 55% in size
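Recombinant K18 P301L […], labeled with Alexa 594 at 0.24 uM over 15 uM unlabeled; heparin inducer 20 uM final; 37 C, 6 hr; FP endpoint.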
Tau fluor counter: counter-screen for tau fibril formation inhibitors; Potency, µM (top dose mostly 57.7 µM), inactives show at the top dose activity change, negative = decrease; tau K18 P301L Alexa594 fluorescence, heparin fibrillization; actives 0.93% (n = 280,000); also: nearly all actives have a fitted effect of over 55% in size
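Human tau K18 P301L (15 uM unlabeled, 0.24 uM Alexa 594-labeled) in 100 mM sodium acetate pH 7 with 20 uM heparin, 6 hr at 37 C. ThT 30 uM added, 1 hr ambient; Alexa 594 FP and total fluorescence read at 555/632 nm.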
Tau ThT inhib: tau fibrillization inhibition (ThT binding); P10636; recombinant tau K18 P301L, heparin-induced fibrillization, ThT fluorescence; Potency, µM (top dose mostly 57.4 µM), for the others: top-dose activity, negative = inhibition, hits mostly inhibitors; actives 2.1% (n = 270,000); also: nearly all actives have a fitted effect of over 55% in size
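ThT emission at 510 nm, taken 1 hr after adding 30 uM dye, quantifies aggregates formed when 20 uM heparin acts on human tau K18 P301L for 6 hr at 37 C.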
An asterisk follows results filed as active; ? = inconclusive; · = no result shown; ! = repeats disagree; [ ] = another dose, or the depositor's remark. Unless noted, calls follow the shape of the dose curve; as a rule, active = well fitted curve in the direction sought with a large enough effect; inconclusive = small, poorly fitted or top-dose-only effect, or another doubt; inactive = no such curve, though single readings can be large; an effect the other way counts as inactive or inconclusive. Unless noted, % is scaled to controls: 0 for no effect and ±100 for the full control effect; potency is read from the fitted curve at half-maximal effect.

SMILES	JMJD2E inh	GoLoco inh red	Tau fibril FP	Tau fluor counter	Tau ThT inhib
CCNC1=C(Cl)C(=O)c2ccccc2C1=O	-9%	21%	-4%	?	18µM*
COc1ccccc1N1CCN(C(=O)c2cc3c(=O)n(C)c4ccccc4c3s2)CC1	·	·	6%	-14%	?
COc1ccc(-c2nc(SCC(=O)Nc3ccc4c(c3)OCCO4)c(-c3ccc(F)cc3)[nH]2)cc1	·	·	?	8.9µM*[quencher]	-1%
N#C/C(=C\c1ccccc1)C(=O)Nc1cccnc1	5%	12%	-5%	-16%	?
CCOc1ccc(C2c3[nH]c4ccccc4c3CCN2C(=O)CCc2ccccc2)cc1 (centres undefined)	·	·	-4%	-10%	-5%
Cc1ccc2c(CN3CCN(C(=O)c4ccc(Br)cc4)CC3)cc(=O)oc2c1	·	·	5%	4%	0%
Cc1ccc(CNc2ccc(Cl)cc2[N+](=O)[O-])cc1	2%	9%	-3%	-25%	?
CCOc1ccc(S(=O)(=O)N2CCC(N3CCN(Cc4ccc(C)cc4)C(=O)C3=O)CC2)cc1	·	·	2%	0%	0%
CCN(CC)S(=O)(=O)c1cccc(C(=O)OCC(=O)Nc2ccc3c(c2)c2ccccc2n3CC)c1	?	-5%	?	?	-16%
Cc1ccc2[nH]c3c(=O)n(CC(=O)N4CCCC(C)C4)ncc3c2c1 (centres undefined)	·	·	-5%	-11%	-7%
Cc1ccc(-n2nc(C(=O)Nc3cccc(C#N)c3)c3c4ccccc4n(C)c3c2=O)cc1	·	·	?	-6%	-2%
COC(=O)c1ccc2c(c1O)C(=O)c1ccccc1C2=O	8%	-2%	-3%	?	5.6µM*
COc1ccc(Nc2nc(-c3sc(N)nc3C)cs2)cc1	5%	80%	?	?	8.9µM*
CC(=O)c1cccc(NC(=S)Nc2ccn(Cc3cccc4ccccc34)n2)c1	-15%	15%	?	-27%	-5%
CCN(CC)CCNc1cc(C)nc2c1C(=O)C(=O)C=C2N1CCCCC1	?	2%	?	-27%	8.9µM*
O=C(NC1CCCCC1)c1ccc(CSc2nc3cccnc3n2Cc2ccc(F)cc2)cc1	·	·	11%	-5%	5%
CCc1ccccc1NC(=O)c1sc(-n2nc(C)c(Cc3ccc4c(c3)OCO4)c2C)nc1C	·	·	3%	-8%	-4%
Cc1[nH]c2ccccc2c1/C=N/Nc1ccc(F)cc1F	?	27%	5%	?	13µM*
CCOP(=O)(OCC)C(NC(=O)c1cc([N+](=O)[O-])cc([N+](=O)[O-])c1)C(F)(F)F (centres undefined)	-7%	-6%	?	?	25µM*
CC(C)CCn1c(O)c(N=Nc2ccccn2)c2ccccc21	-17%	7%	-14%	-28%	?
CCCC(=O)Oc1c(Sc2ccc(C)cc2)c(C)nn1-c1ccccc1	·	·	?	-28%	25µM*
O=C(Nc1cc(Cl)cc(Cl)c1)c1cccc(OC(F)F)c1	-6%	8%	20µM*	?	?
Cc1cc2c(cc1S(=O)(=O)N(CCN(C)C)Cc1ccccc1)OCC(=O)N2	·	·	-2%	-3%	2%
Cc1ccnc(NC(c2cccnc2)c2ccc3cccnc3c2O)c1 (centres undefined)	5.6µM*	9%	-6%	-14%	?
Cc1c(C(=O)Nc2nc3ccccc3[nH]2)oc2ccccc12	3.2µM*	13µM*	1%	-19%	-7%
SMILES	JMJD2E inh	GoLoco inh red	Tau fibril FP	Tau fluor counter	Tau ThT inhib
Cc1[nH]c2ccccc2c1/C=N/Nc1ccccn1	25µM*	-7%	7%	16µM*[quencher]	10µM*
CCOC(=O)c1cc(-c2ccc(OC)c(S(=O)(=O)N3CCN(c4ccccc4)CC3)c2)on1	·	·	-20%	?	-4%
N#CC12C(N)=NC3(OCCO3)C1(C#N)C1=C(CCC1)NC2c1ccccc1 (centres undefined)	?	·	-4%	-12%	?
COc1ccc(C(=O)N/N=C(\C)c2ccc3c(c2)C2C=CCC2C(c2ccccc2)N3)cc1 (centres undefined)	20µM*	-5%	-4%	?	13µM*
Cc1cccc(Nc2nc(-c3ccccc3)nc3ccccc23)c1	·	·	8.9µM*	6.3µM*[quencher]	-9%
O=C(Sc1cccc2cccnc12)c1ccc(F)cc1	?	0%	?	-11%	?
CCOC(=O)Cc1csc(NC(=O)c2sc3nc4cc(C)ccc4cc3c2N)n1	2%	3%	14%	?	2.5µM*
O=Nc1ccc(O)c2ncccc12	25µM*	1%	?	-29%	?
N#CC1=C2SCN(C3CCCCC3)CN2C(=O)CC1c1ccc(Cl)cc1 (centres undefined)	·	·	?	-24%	28µM*
COC(=O)c1c(SC)nc2ccccc2c1OCc1ccccc1C	·	·	?	-29%	?
Oc1c(C=C2N=c3ccccc3=N2)sc(=S)n1-c1ccc2ccccc2c1	-7%	19%	-8%	?	?
Cc1sc(NC(=O)/C=C/c2ccco2)c(C(=O)O)c1C	-12%	5%	-4%	-7%	?
COc1cccc(NC(=O)C(C)n2c(=O)cc(C(F)(F)F)c3c(C)nn(C)c32)c1 (centres undefined)	·	·	-7%	-30%	-15%
O=[N+]([O-])c1ccc(N2CCOCC2)nc1	16%	-17%	3%	4%	-14%
C=Cc1c(C)/c2[n-]/c1=C\c1[n-]c(c(CC)c1C)/C=c1\[n-]c3c(c1C)C(=O)C(C(=O)[O-])C=3c1[n-]c(c(C)c1CCC(=O)[O-])\C=2.[Cu].[Na+].[Na+] (centres undefined)	7.9µM*	-5%	20µM*	11µM*[quencher]	14µM*
CCOC(=O)c1c(CSc2ccc(C)cc2)n(C)c2cc(Br)c(O)c(CN(C)C)c12	-6%	-6%	11%	-24%	?
COc1ccccc1NS(=O)(=O)c1cc([N+](=O)[O-])ccc1N/N=C/c1c(C)[nH]c2ccccc12	-2%	181%	?	6.3µM*[quencher]	3.2µM*
CCOc1ccccc1NC(=O)C(OC(=O)c1ccc(O)cc1)c1ccccc1 (centres undefined)	-5%	-10%	22µM*	?	5%
Cc1ccc(N=Nc2c(C)[nH][nH]c2=O)c(C)c1	-3%	12%	-6%	-23%	8.9µM*
COc1cc(/C=N/NC(=O)c2ccc3nc[nH]c3c2)ccc1O	-6%	-3%	-3%	-19%	·
Cc1cccc(C)c1-n1c(C)cc(/C=N\Nc2ccc([N+](=O)[O-])cn2)c1C	2%	56%	?	?	5µM*
CC(=O)Nc1ccc2nc3ccccc3nc2c1	14µM*	3%	?	-22%	?
CCOc1ccc(C(=O)NC(=S)Nc2ccc(N3CCCCC3)cc2)cc1[N+](=O)[O-]	10%	-7%	17%	?	3.5µM*
Cc1ccc(C(=O)Nc2nnc(S(=O)(=O)N3CCCc4ccccc43)s2)cc1	·	·	-6%	-7%	?
COc1cc(C)c2c(c1C=O)Oc1c(c(C)c(O)c3c1C(O)OC3=O)OC2=O (centres undefined)	?	-15%	25µM*	?	14µM*
O=S(=O)(Nc1cccc(F)c1)c1ccc2[nH]c3c(c2c1)CCCCC3	·	·	?	8.9µM*[quencher]	?
CCN1/C(=C2\C(=O)N(c3ccccc3)N=C2C)C=Cc2cc(C)ccc21	-8%	3.5µM*	4%	-7%	?
